# Where “and” joins values, the source holds several entries; their conditions need not be identical. Equal entries are not always repeated. Records with an inconclusive call do not appear. Where a structure was tested more than once in an assay, its records may differ in their call. Calls of active or inactive are those of the source. How the source made its calls: active means hit-call score of the fitted dose curve at least 0.9, where 1 is the maximum; inconclusive means response in the unintended direction; inactive means score below 0.9.
# Columns and labels:
# [1] = biological target: Glucocorticoid receptor (Homo sapiens) (UniProt P04150); experiment: NVS_NR_hGR: NovaScreen (NVS) Nuclear Receptor Binding Assay for human Glucocorticoid Receptor (GR) (AID 2283363);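 on AC50: activity is loss of specific radioligand binding signal relative to DMSO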
# Glucocorticoid receptor (Homo sapiens), sequence (P04150 whole entry, looked up): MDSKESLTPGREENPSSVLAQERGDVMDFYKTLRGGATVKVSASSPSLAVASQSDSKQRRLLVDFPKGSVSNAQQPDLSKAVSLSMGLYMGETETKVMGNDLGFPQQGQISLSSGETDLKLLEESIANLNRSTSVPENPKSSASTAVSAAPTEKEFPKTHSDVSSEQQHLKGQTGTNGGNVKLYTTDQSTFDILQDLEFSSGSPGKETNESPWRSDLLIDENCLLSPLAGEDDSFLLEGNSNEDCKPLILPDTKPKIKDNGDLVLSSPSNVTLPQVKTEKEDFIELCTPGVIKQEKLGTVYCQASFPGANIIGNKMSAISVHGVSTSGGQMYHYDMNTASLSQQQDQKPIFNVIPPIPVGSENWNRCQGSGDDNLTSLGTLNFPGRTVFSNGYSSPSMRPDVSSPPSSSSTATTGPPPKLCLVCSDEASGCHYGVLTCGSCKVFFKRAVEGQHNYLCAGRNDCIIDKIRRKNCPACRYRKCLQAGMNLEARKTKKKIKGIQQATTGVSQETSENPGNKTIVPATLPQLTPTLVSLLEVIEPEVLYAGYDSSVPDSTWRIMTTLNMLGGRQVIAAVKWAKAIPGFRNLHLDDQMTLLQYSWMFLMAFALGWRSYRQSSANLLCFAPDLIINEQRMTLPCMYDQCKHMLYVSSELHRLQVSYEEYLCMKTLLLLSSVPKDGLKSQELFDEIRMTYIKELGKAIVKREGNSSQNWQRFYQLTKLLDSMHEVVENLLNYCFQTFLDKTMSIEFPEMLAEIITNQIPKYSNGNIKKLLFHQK
# Procedure, shortened: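 Competitive displacement of a labelled ligand was measured on cell-free receptor preparations after 16 h exposure. Initial testing used 25 uM in duplicate with plate controls; confirmed actives went into concentration series.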
# [2] = biological target: PGR (gene 5241) (UniProt P06401); experiment: NVS_NR_hPR: NovaScreen (NVS) Nuclear Receptor Binding Assay for human Progestron Receptor (PR) (AID 2283360);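 further: active means loss of bound radioligand signal versus DMSO baseline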
# PGR (gene 5241), sequence (P06401 whole entry, looked up): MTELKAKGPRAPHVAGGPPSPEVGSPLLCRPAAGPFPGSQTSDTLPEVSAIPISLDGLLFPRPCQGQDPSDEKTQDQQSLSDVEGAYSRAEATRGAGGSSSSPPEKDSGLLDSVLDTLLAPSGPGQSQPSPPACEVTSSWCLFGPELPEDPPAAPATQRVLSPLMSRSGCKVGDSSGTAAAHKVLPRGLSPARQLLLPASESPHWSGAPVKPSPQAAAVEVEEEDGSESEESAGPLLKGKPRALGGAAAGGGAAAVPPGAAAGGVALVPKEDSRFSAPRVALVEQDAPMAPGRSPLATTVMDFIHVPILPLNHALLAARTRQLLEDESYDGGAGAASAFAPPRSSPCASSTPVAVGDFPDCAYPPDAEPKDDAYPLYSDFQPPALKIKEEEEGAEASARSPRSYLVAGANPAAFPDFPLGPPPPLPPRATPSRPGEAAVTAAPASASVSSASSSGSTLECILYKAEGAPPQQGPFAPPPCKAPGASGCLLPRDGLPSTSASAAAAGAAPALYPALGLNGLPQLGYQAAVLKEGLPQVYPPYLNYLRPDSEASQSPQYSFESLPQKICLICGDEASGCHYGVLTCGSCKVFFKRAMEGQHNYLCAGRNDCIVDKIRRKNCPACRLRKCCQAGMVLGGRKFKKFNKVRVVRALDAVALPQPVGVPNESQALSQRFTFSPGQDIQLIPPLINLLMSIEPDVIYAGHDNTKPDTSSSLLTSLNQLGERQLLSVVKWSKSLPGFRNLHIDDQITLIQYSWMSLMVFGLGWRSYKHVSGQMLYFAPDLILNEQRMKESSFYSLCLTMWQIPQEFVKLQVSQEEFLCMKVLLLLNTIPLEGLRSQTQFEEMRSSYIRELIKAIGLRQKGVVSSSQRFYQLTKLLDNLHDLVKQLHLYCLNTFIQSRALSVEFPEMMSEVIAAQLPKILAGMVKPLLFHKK
# Procedure, shortened: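 Radioligand competition binding on receptor extracted from T47D cells, read by scintillation counting 18 h after dosing. Loss of signal versus DMSO; primary screen in duplicate at 25 uM, actives followed in concentration series.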
# [3] = biological target: guinea pig Sigma Receptor, Non-selective Binding, SIGMAR1 (gene 100135589) (UniProt Q60492); experiment: NVS_OR_gSIGMA_NonSelective: NovaScreen (NVS) Nuclear Receptor Binding Assay for guinea pig Sigma Receptor, Non-selective Binding (AID 2283367)
# guinea pig Sigma Receptor, Non-selective Binding, SIGMAR1 (gene 100135589), sequence (Q60492 whole entry, looked up): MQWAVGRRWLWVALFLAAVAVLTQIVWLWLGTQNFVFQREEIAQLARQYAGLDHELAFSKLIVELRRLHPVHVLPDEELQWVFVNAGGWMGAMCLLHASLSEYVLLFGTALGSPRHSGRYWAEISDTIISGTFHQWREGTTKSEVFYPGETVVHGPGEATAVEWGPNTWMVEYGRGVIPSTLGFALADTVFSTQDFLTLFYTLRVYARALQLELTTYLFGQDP
# Procedure, shortened: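 gp brain membr., radioligand displacement, 1 h, filtration + scint. counting; DMSO = baseline; 25 uM x2 primary, conc.-response confirm.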
# [4] = biological target: human Peroxisome Proliferator-activated Receptor alpha (PPARa), PPARA (gene 5465) (UniProt Q07869); experiment: NVS_NR_hPPARa: NovaScreen (NVS) Nuclear Receptor Binding Assay for human Peroxisome Proliferator-activated Receptor alpha (PPARa) (AID 2283359);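 further: activity means loss of TR-FRET signal versus DMSO baseline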
# human Peroxisome Proliferator-activated Receptor alpha (PPARa), PPARA (gene 5465), sequence (Q07869 whole entry, looked up): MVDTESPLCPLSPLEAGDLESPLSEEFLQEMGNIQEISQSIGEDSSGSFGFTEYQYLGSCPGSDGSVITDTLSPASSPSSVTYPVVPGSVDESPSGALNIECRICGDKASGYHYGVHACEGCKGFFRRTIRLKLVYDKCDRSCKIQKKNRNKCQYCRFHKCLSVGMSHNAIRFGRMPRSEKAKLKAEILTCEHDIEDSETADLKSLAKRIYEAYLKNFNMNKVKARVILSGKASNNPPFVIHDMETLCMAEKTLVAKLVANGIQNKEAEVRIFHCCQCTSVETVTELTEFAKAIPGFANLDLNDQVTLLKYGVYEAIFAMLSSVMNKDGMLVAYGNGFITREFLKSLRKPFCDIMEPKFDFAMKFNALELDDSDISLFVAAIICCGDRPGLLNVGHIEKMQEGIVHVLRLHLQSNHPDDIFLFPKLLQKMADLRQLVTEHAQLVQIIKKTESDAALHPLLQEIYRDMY
# Procedure, shortened: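 Chemicals were first screened in duplicate at 25 uM, and active ones were retested across concentration series. Binding was monitored by TR-FRET one hour after dosing, with decreased signal against DMSO counted as activity.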
# [5] = biological target: human Adenosine Transporter (Adot), SLC29A1 (gene 2030) (UniProt Q99808); experiment: NVS_TR_hAdoT: NovaScreen (NVS) Transporter Assay for human Adenosine Transporter (Adot) (AID 2283368)
# human Adenosine Transporter (Adot), SLC29A1 (gene 2030), sequence (Q99808 whole entry, looked up): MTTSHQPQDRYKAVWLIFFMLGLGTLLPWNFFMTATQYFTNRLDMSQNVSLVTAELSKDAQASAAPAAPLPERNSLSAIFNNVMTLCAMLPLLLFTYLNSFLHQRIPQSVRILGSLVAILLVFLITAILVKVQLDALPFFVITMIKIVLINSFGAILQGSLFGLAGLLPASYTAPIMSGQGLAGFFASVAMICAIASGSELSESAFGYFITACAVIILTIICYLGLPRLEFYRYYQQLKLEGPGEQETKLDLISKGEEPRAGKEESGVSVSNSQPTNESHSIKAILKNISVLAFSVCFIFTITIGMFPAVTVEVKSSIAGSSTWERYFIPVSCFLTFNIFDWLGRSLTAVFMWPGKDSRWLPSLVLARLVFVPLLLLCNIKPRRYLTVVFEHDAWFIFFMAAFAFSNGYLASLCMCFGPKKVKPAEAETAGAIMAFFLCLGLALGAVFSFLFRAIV
# Description: NVS_TR_hAdoT is a biochemical, single-readout assay that uses extracted gene-proteins from U937 in a cell-free assay. Measurements were taken 1 hour after chemical dosing in a 96-well plate.NVS_TR_hAdoT is one of one assay component(s) measured or calculated from the NVS_TR_hAdoT assay. It is designed to make measurements of radioligand binding, a form of binding reporter, as detected with scintillation counting signals by Filter-based radiodetection technology.Data from the assay component NVS_TR_hAdoT was analyzed into 1 assay endpoint. This assay endpoint, NVS_TR_hAdoT, was analyzed in the positive analysis fitting direction relative to DMSO as the negative control and baseline of activity. […] Furthermore, this assay endpoint can be referred to as a primary readout, because the performed assay has only produced 1 assay endpoint. […]
# (§1) Binding assays used specific radioligands (tritiated, iodinated) with non-radioactive competitive displacement ligands in agonist or antagonist protocols (as indicated) and various reference compounds and inhibitors to titrate specific binding to receptors and transporters. Most enzyme assays (CYPs, kinases, phosphatases, proteases, HDACs) used recombinant protein and specific substrates (fluorescence mostly, some colorimetric and radioactive) and inhibitors, followed by a biochemical separation of substrate and product. […]
# [6] = system: guinea pig Dopamine Transporter (DAT), gene 100714898; experiment: NVS_TR_gDAT: NovaScreen (NVS) Transporter Assay for guinea pig Dopamine Transporter (DAT) (AID 2283369);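 further: active compounds lower bound radioligand signal relative to DMSO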
# Procedure, shortened: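 Guinea pig striatal membranes, cell-free radioligand binding with filter-based scintillation counting, read 2 h after dosing. Loss of signal versus DMSO baseline; single-concentration primary (25 uM) then concentration-response up to 50 uM.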
# [7] = biological target: human Thyroid Receptor Alpha (TRa), THRA (gene 7067) (UniProt P10827); experiment: NVS_NR_hTRa_Antagonist: NovaScreen (NVS) Nuclear Receptor Binding Assay for human Thyroid Receptor Alpha Antagonism (TRa) (AID 2283362)
# human Thyroid Receptor Alpha (TRa), THRA (gene 7067), sequence (P10827 whole entry, looked up): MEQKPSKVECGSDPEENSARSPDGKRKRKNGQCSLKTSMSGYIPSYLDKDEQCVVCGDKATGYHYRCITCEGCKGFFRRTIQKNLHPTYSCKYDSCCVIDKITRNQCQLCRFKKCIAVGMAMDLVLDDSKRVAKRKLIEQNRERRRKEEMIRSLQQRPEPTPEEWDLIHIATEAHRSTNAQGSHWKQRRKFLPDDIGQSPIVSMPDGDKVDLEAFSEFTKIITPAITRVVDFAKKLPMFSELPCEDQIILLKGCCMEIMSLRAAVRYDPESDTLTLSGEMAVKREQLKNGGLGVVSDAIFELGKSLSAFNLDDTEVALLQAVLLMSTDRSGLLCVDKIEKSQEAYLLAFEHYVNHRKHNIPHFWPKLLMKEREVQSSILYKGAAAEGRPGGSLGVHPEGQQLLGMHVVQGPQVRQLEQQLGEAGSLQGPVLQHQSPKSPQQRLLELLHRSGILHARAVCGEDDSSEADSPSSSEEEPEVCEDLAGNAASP
# Procedure, shortened: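 Cell-free AlphaLISA chemiluminescent binding read 1 h after dosing, antagonist mode; signal loss versus DMSO baseline. Primary screen in duplicate at 25 uM, then concentration series for actives.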
# [8] = biological target: Retinoic acid receptor alpha (Homo sapiens) (UniProt P10276); experiment: NVS_NR_hRARa_Agonist: NovaScreen (NVS) Nuclear Receptor Binding Assay for human Retinoic Acid Alpha Receptor Agonism (RAR) (AID 2283361)
# Retinoic acid receptor alpha (Homo sapiens), sequence (P10276 whole entry, looked up): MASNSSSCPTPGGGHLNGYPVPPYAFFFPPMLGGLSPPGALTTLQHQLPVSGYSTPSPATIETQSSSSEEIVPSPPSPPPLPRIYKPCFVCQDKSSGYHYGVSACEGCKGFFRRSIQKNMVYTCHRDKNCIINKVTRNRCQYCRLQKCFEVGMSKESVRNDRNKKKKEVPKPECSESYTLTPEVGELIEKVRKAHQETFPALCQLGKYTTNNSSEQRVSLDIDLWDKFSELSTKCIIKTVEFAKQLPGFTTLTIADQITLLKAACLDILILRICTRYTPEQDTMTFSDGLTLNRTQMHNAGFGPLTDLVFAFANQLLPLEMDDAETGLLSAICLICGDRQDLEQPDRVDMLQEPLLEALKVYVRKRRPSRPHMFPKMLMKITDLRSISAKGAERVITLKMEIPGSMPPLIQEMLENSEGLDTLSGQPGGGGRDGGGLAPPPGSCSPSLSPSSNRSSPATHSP
# Procedure, shortened: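 Readout is time-resolved fluorescence resonance energy transfer after a 2 h exposure of cell-free extracted receptor protein. Initial testing used 25 uM in duplicate, with concentration-response follow-up for active chemicals.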
# [9] = biological target: rat Androgen Receptor (AR), Ar (gene 24208) (UniProt P15207); experiment: NVS_NR_rAR: NovaScreen (NVS) Nuclear Receptor Binding Assay for rat Androgen Receptor (AR) (AID 2283366)
# rat Androgen Receptor (AR), Ar (gene 24208), sequence (P15207 whole entry, looked up): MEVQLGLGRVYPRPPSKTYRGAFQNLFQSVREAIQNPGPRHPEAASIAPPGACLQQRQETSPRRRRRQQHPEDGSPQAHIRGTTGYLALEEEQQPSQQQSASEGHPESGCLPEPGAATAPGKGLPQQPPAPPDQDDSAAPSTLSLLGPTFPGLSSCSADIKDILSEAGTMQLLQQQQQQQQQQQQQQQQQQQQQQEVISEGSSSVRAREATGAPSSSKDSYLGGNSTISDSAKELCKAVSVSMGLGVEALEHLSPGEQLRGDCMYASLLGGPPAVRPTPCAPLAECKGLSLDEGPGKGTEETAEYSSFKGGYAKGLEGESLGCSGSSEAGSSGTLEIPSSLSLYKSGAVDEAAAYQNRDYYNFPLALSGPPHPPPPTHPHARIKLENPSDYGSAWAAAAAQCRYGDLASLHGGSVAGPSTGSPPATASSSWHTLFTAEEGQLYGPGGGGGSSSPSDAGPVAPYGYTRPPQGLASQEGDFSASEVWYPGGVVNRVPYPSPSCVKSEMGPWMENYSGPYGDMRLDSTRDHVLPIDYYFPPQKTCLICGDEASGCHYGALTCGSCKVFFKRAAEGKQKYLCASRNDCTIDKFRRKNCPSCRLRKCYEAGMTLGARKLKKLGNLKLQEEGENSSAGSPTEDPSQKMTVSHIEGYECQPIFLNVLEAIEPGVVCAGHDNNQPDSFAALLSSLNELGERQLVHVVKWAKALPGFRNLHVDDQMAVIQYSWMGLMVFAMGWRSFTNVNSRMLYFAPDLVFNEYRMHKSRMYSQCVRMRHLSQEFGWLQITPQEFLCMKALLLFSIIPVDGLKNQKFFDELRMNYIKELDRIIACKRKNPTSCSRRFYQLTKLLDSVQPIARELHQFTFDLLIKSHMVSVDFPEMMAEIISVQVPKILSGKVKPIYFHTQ
# Description: NVS_NR_rAR is a biochemical, single-readout assay that uses extracted gene-proteins from Testosterone pre-treated rat prostate in a tissue-based cell-free assay. Measurements were taken 18 hours after chemical dosing in a 96-well plate.NVS_NR_rAR is one of one assay component(s) measured or calculated from the NVS_NR_rAR assay. It is designed to make measurements of radioligand binding, a form of binding reporter, as detected with scintillation counting signals by Filter-based radiodetection technology.Data from the assay component NVS_NR_rAR was analyzed into 1 assay endpoint. This assay endpoint, NVS_NR_rAR, was analyzed in the positive analysis fitting direction relative to DMSO as the negative control and baseline of activity. […] Furthermore, this assay endpoint can be referred to as a primary readout, because the performed assay has only produced 1 assay endpoint. […]
# as §1
smiles,measurement,setting,value
c1ccc2c(c1)sc1ccccc12,AC50,[1],0.179 µM (active)
same,outcome,[1],inactive
CCCCN(CCCC)SN(C)C(=O)Oc1cccc2c1OC(C)(C)C2,outcome,[2],inactive
same,AC50,[3],4.72 µM (active)
O=C(CBr)OCc1ccccc1,outcome,[4],inactive
O=C(O)C(Cl)Cl,outcome,[4],inactive
same,outcome,[3],inactive
O=P(Oc1ccccc1)(Oc1ccccc1)Oc1ccccc1,outcome,[4],inactive
same,outcome,[5],inactive
same,AC50,[6],18.8 µM (active)
CO/N=C(/C(=O)OC)c1ccccc1COc1ccccc1C,outcome,[7],inactive
CCN(CC)c1ccccc1,outcome,[3],inactive
CC(C)(C)c1ccccc1OP(=O)(Oc1ccccc1)Oc1ccccc1,outcome,[2],inactive
CCOP(=S)(Oc1ccc([N+](=O)[O-])cc1)c1ccccc1 (stereo not given),outcome,[2],inactive
CCC(C)(C)c1ccc(O)cc1,outcome,[1],inactive
same,AC50,[6],17.3 µM (active)
c1ccc2c(c1)Nc1ccccc1S2,outcome,[8],inactive
same,outcome,[3],inactive
CC(Cl)CN(C)C (stereo not given),outcome,[2],inactive
CCCCCCCc1ccc(O)cc1,outcome,[7],inactive
same,AC50,[1],33.3 µM (active)
same,outcome,[1],inactive
same,outcome,[9],inactive
Cc1cccc(N)c1,outcome,[8],inactive
CSC(C)(C)C=NO,outcome,[2],inactive
same,outcome,[1],inactive
same,outcome,[6],inactive
CC(C)Nc1ccc(Nc2ccccc2)cc1,AC50,[1],25 µM (active)
same,AC50,[6],25 µM (active)
CN(C)C(=O)Cl,outcome,[4],inactive
O=P(OCC(Br)CBr)(OCC(Br)CBr)OCC(Br)CBr (stereo not given),outcome,[4],inactive
ClC1=C(Cl)C2(Cl)C3C(Cl)C(Cl)CC3C1(Cl)C2(Cl)Cl (stereo not given),outcome,[4],inactive
same,outcome,[1],inactive
CCOP(=S)(NC(C)C)Oc1ccccc1C(=O)OC(C)C (stereo not given),outcome,[1],inactive
CCCCC(CC)COC(=O)c1c(Br)c(Br)c(Br)c(Br)c1C(=O)OCC(CC)CCCC (stereo not given),AC50,[1],6.58 µM (active) and 6.59 µM (active)
